Assay [1] deals with T1, Aspartate--tRNA(Asp/Asn) ligase (Mycobacterium tuberculosis (strain ATCC 25618 / H37Rv)) (UniProt P9WFW3).
T1 sequence (whole entry): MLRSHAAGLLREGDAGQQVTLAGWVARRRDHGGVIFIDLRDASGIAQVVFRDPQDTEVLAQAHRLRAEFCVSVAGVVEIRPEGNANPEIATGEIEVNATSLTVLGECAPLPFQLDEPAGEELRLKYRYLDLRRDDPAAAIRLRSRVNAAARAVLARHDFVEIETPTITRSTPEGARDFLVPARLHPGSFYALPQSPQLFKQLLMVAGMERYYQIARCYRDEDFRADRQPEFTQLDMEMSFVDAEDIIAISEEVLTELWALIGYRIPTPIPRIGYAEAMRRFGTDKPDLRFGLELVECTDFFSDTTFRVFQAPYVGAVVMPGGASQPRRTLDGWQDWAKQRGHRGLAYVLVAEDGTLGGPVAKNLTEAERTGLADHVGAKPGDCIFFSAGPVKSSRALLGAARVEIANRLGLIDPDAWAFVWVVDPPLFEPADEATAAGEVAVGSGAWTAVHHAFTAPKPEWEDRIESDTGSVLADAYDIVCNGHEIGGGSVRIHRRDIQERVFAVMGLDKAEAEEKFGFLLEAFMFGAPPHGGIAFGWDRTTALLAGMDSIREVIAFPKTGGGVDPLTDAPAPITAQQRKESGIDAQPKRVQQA
As to the kind of experiment: Assay for Asp RNA synthetase-1 from Mycobacterium tuberculosis. The settings on record: 30 µM. It counts as functional. Also on record: scale not given: direction of the effect not stated beside the values.

Assay [2] deals with Shiga toxin 2 (Escherichia coli O157:H7) (UniProt P09385+P09386). As to the kind of experiment: E. coli 0.157:H7 Shiga Toxin SOP - stx2 screening assay. Set-up: scale not given: direction of the effect not stated beside the values. The settings on record: 30 µM. It counts as functional.

For the compound `CSCC(=O)N1CCC2(CC1)c1ccccc1CC2O` (centres undefined), the Percent Effect in assay [1] is 0.357%; in assay [2] it was -32.5%.
For `Cn1cccc1CNC(=O)CCCc1nnc2ccccn12`, in that order: 1.36% and -34.1%.
Turning to `Cc1cc(C)n(CC2CCCCN2C(=O)c2ccc3nncn3c2)n1` (centres undefined), the Percent Effect in assay [1] was -3.1%; in assay [2] it was 14.5%.
Taken in the same sequence, the figures for `Cc1nc(NCCc2ccc(Cl)cc2)cc(C(=O)N2CCCCC2)n1` were 12.4% and -69.6%.
Turning to `Cc1cc(C)n(CC2CCCN2C(=O)CCc2cscn2)n1` (centres undefined), the Percent Effect in assay [1] is -0.678%; in assay [2], 17%.
For `O=C(NCCNc1ncccn1)N1CCSCC1`, in that order: -0.235% and 17.7%.
For `CCc1ccc(CN2CCCC(CO)(CCOC)C2)cc1` (centres undefined), in that order: -1.96% and -14%.
Taken in the same sequence, the figures for `CNS(=O)(=O)c1cccc(CNc2ccc(C(F)(F)F)nn2)c1` were -3.88% and 14.2%.
As to `Cc1nc(-c2ccsc2)ccc1C(=O)NCCC(=O)N1CCCC1`, the Percent Effect in assay [1] is 0.0333%; in assay [2], -18.4%.
Taken in the same sequence, the figures for `O=C(NCCCNCC1CNc2ccnn2C1)c1ccccc1` (centres undefined) were 0.0558% and -16.8%.
Taken in the same sequence, the figures for `CC(NC(=O)NCCNc1ncccn1)c1cccs1` (centres undefined) were -2.58% and -27.7%.
Taken in the same sequence, the figures for `CCN1CCn2c(C)cnc2C12CCN(C(=O)c1ccc(Cl)cc1)CC2` were 2.04% and 8.49%.
`CCN1CCOC(CNCc2ccccc2OCc2ccccn2)C1` (centres undefined): the Percent Effect was 3.85% in assay [1] and 23.9% in assay [2].
Taken in the same sequence, the figures for `O=C(NCc1ccccc1F)N1CCC(C2OCCO2)CC1` were -2.61% and -12.8%.
For `Cn1ccnc1COc1ccc(CN2CCN(CCO)CC2)cc1`, the Percent Effect in assay [1] is -5.49%; in assay [2], -50.7%.
For `CCc1nc(N)sc1C(=O)N1CCCC(CCc2ccccc2C)C1` (centres undefined), in that order: 6.53% and -7.07%.
For `CN(C)C(C(=O)N1CCCC1)c1ccccc1F` (centres undefined), in that order: 3.9% and -23.9%.
For `c1cnn(CC2CN(c3ncnc4ccsc34)CCO2)c1` (centres undefined), in that order: 1.65% and -10.2%.
For the compound `CN1CC(=O)N(c2cccc(F)c2)CC12CCNC2` (centres undefined), the Percent Effect in assay [1] is -4.35%; in assay [2], -4.44%.
Taken in the same sequence, the figures for `CCc1cnc(N2CCC(=O)N(CC3CC3)C(C(C)C)C2)nc1` (centres undefined) were 1.33% and 2.92%.
Taken in the same sequence, the figures for `COCCCC1(CO)CCCN(CCc2ccccc2)C1` (centres undefined) were -0.201% and -15.6%.
As for `Cc1cnn(CC(C)NCc2nc(-c3ccco3)no2)c1` (centres undefined), the Percent Effect in assay [1] was -4.9%; in assay [2], 2.91%.
Taken in the same sequence, the figures for `COc1cc(CN(C)C(=O)Cc2c(C)nn(C)c2C)ccc1OC(F)F` were -2.09% and -4.8%.
For `CSc1cc2c(cc1NC(=O)NCC(C)(C)C(N)=O)OCCO2`, in that order: 0.408% and -1.68%.
For `CC(C(=O)Nc1ncccn1)N1CCCN(c2nccs2)CC1` (centres undefined), in that order: 0.767% and -54.2%.
With `COc1ccc(CN2CCC3(CC2)NC(=O)CC3c2ccncc2)cc1` (centres undefined), the values for the Percent Effect in assay [1] and in assay [2] were 5.29% and 9.6%, respectively.
For `CN(Cc1cnccn1)C(=O)c1ccnc(OC2CCC2)c1`, in that order: 3.71% and -6.19%.
For `O=C(c1ccncc1)N1CCC2(CC1)CC(Oc1cccnc1)CO2` (centres undefined), in that order: 4.1% and 12.2%.
Regarding `Cc1cc(-c2cnc(NCc3cccnc3)nc2C(C)C)on1`, the Percent Effect in assay [1] stood at 6.13%; in assay [2], 10.2%.
For `COc1ccc(C2Nc3cc(Cl)ccc3C3=NCCN32)cc1OC` (centres undefined), in that order: -3.07% and -59.6%.
`CCCNC(=O)NCc1cccnc1OC`: the Percent Effect in assay [1] was -6.48%; in assay [2] it was -26.6%.
For `COc1cccc(CN2CCC3(CCN(C(=O)[C@H]4CCCO4)CC3)C2)c1`, in that order: 2.09% and -47.5%.
Taken in the same sequence, the figures for `COc1c(CNCC(c2cccc(F)c2)N(C)C)c(C(C)C)nn1C` (centres undefined) were -3.2% and -15.5%.
Taken in the same sequence, the figures for `O=C1CO[C@@H]2CN(Cc3cccs3)C[C@H]2N1CC1CC1` were 12.1% and -3.56%.
Take `CCn1ccnc1CN1CCCN(C(=O)c2cc(Cl)c[nH]2)CC1`: the figures for the Percent Effect in assay [1] and in assay [2] were -5.23% and -18.9%, respectively.
For `COCCNc1nc2c(c(NCc3ccncc3)n1)CCNCC2`, in that order: 2.58% and -12.3%.
Taken in the same sequence, the figures for `Cc1ccc(-c2cc(CN3CCOC(Cn4cncn4)C3)on2)cc1` (centres undefined) were 1.83% and -14%.
Taken in the same sequence, the figures for `CSCC(CCO)NC(=O)Nc1cccc(Br)c1` (centres undefined) were 8.05% and -15.3%.
In the case of `CN(Cc1ccccn1)C1COC2(CCN(Cc3nccs3)CC2)C1` (centres undefined), the Percent Effect in assay [1] is -4.31%; in assay [2], -5.28%.
`O=C(CCn1ccccc1=O)Nc1ccc(I)cc1`: the figures for the Percent Effect in assay [1] and in assay [2] were 8.05% and -26.1%, respectively.
Taken in the same sequence, the figures for `O=C(c1ccnnc1)N1C[C@@H](OCC2CCCC2)[C@H]2OCCC[C@H]21` were 7.95% and -3.97%.
Take `c1cnn(C2CN(Cc3nc(-c4ccsc4)no3)C2)c1`: the Percent Effect in assay [1] was -1.81%; in assay [2], 23%.
`Cc1ccc(C(CNCc2cnn(C(C)C)c2)N2CCOCC2)s1` (centres undefined): the Percent Effect in assay [1] was -4.07%; in assay [2], -11%.
Taken in the same sequence, the figures for `Cc1nc(C2CCCN(C(=O)c3ccc(N4CCCC4)nc3)C2)no1` (centres undefined) were -2.58% and -1.41%.
Taken in the same sequence, the figures for `Fc1cccnc1CN1CCCCC1c1ccn2ccnc2n1` (centres undefined) were 1.4% and -17.1%.
Taken in the same sequence, the figures for `CC(C)c1ncc(S(C)(=O)=O)c(C2CCCNC2)n1` (centres undefined) were -1.91% and 10.4%.
For `Cc1noc2ncc(C(=O)NCC3CCOC3)cc12` (centres undefined), the Percent Effect is -2.88% in assay [1] and 16.2% in assay [2].
With `CCC(=O)N1CCC(O)(c2ncc(OC)nc2OC)CC1`, the Percent Effect turned out to be 1.66% in assay [1] and 16.1% in assay [2].
Taken in the same sequence, the figures for `COc1ccc(CCN2CCCC2Cn2nc(C)nc2C)cc1` (centres undefined) were -3.2% and -22.5%.
Taken in the same sequence, the figures for `COc1ccc(C(O)CNC(=O)Nc2cc(C)nn2C)cc1` (centres undefined) were -1.41% and 26.8%.
Turning to `CC(=O)N1CCN(C(=O)CN2CCc3c(ncn3C3CC3)C2)CC1`, the Percent Effect was 1.82% in assay [1] and -27.5% in assay [2].
Taken in the same sequence, the figures for `CC1CCN(CCCNS(=O)(=O)c2cccc(F)c2)CC1` were 11.5% and -61.6%.

Values taken from ChEMBL document CHEMBL3988442, “University of Dundee, Small-Polar-MMV Screening Library” (2021).
